Results on 7 compounds are retold here after PubChem BioAssay (EPA / NIEHS).

As a reminder, the AC50 is the midpoint of the concentration-response curve, whichever way the signal moves.

Molecules are shown by their SMILES. Results filed as inconclusive are left out. Calls of active or inactive are those of the source. How the source made its calls, unless noted: active means hit-call score of the fitted dose curve at least 0.9, where 1 is the maximum; inactive means score below 0.9.

A short description of assay [1]: ACEA_ER_80hr: ACEA Biosciences xCELLigence Real-Time Cell Analysis on Estrogen Receptor Agonism for Proliferation (AID 2282667; active means hit-call score of the fitted dose curve at least 0.9, where 1 is the maximum). As to conditions: T47D proliferation, impedance (xCELLigence), 80 h. The gist of the method: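 Impedance readout (RT-CES) of T47D proliferation at 80 h post-dose; gain of signal vs DMSO baseline. Compounds: 8 conc, 1:4 serial, top 100 uM final, ≤0.5% DMSO; biological duplicate.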

Assay [2] can be described thus: ATG_CRE_CIS: Attagene CIS-FACTORIAL HepG2 Assay for human cAMP Responsive Element (CRE) binding protein 3 (AID 2282926). Particulars: HepG2 CRE cis-reporter, Attagene multiplexed mRNA; actives raise or lower the signal. The gist of the method:
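Endogenous CRE-binding activity in HepG2 is reported through a cis-regulated transfected reporter. Following a day of exposure, mRNA levels are determined by reverse transcription PCR and fluorescent fragment analysis; fits run in both directions versus DMSO.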

For assay [3], the target named is CCAAT/enhancer-binding protein beta (Homo sapiens) (UniProt P17676). Put plainly: ATG_C_EBP_CIS: Attagene CIS-FACTORIAL HepG2 Assay for human CCAAT/Enhancer Binding Protein (C/EBP) beta (AID 2282927). Particulars: HepG2 Attagene cis-factorial transcription factor reporter; actives raise or lower the signal. The gist of the method:
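Changes in reporter mRNA, rather than exogenous chimeric receptor activity, reflect native C/EBP signalling in transfected HepG2 cells dosed for 24 h; transcripts are detected by RT-PCR and capillary electrophoresis.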

A short description of assay [4]: ATG_CMV_CIS: Attagene CIS-FACTORIAL HepG2 Assay for human CMV (Internal Marker) (AID 2282928).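 Further: endpoint acts as a background internal control marker rather than a target.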 As to conditions: HepG2 CMV promoter reporter, transcription factor profiling; actives raise or lower the signal. The gist of the method:
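After transient transfection of HepG2 with reporter transcription units driven by cis-regulatory promoters, cells receive test chemical for 24 h. Labeled reporter amplicons, digested with HpaI, are sized and quantified by capillary electrophoresis against DMSO.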

Assay [5] is described as follows: ATG_DR4_LXR_CIS: Attagene CIS-FACTORIAL HepG2 Assay for human Liver X Receptor (LXR), DR4 submotif (AID 2282929). As to conditions: HepG2 Attagene DR4 cis-reporter, mRNA transcription; actives raise or lower the signal. In short, it runs like this:
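The endpoint is DR4-element-driven reporter transcripts after 24 h chemical exposure of transfected HepG2 cells. These were measured via RT-PCR and capillary electrophoresis, and gain or loss of signal was fitted relative to DMSO controls.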

In assay [6] the target is Aryl hydrocarbon receptor (Homo sapiens) (UniProt P35869). Nature of the assay: ATG_Ahr_CIS: Attagene CIS-FACTORIAL HepG2 Assay for human Aryl Hydrocarbon Receptor (Ahr) (AID 2282930). As to conditions: HepG2 AhR cis-factorial reporter transcription; actives raise or lower the signal. In short, it runs like this:
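HepG2, transient MRTU (cis) transfection, 24 h exposure. RNA → cDNA → PCR → 6-FAM primer extension → HpaI 2 h 37 C → CE. Fit: bidirectional, DMSO baseline.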

Assay [7] can be described thus: ATG_AP_1_CIS: Attagene CIS-FACTORIAL HepG2 Assay for human Activator Protein 1 (AP-1) (AID 2282931). As to conditions: HepG2 Attagene cis-factorial AP-1 reporter mRNA; actives raise or lower the signal. The gist of the method:
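Readout is reporter transcript level from endogenous transcription factor activity, quantified by RT-PCR with fluorescent primer extension and capillary electrophoresis. Transiently transfected HepG2 cells, 24 h exposure. Curves fitted both directions versus DMSO.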

The nature of assay [8]: ATG_AP_2_CIS: Attagene CIS-FACTORIAL HepG2 Assay for human Activator Protein 2 (AP-2) (AID 2282932). As to conditions: HepG2 AP-2 cis-reporter, Attagene transcription factor profiling; actives raise or lower the signal. The gist of the method: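 Step one: transient transfection of HepG2 with reporter transcription units. Step two: 24 h chemical exposure. Step three: RNA extraction, RT-PCR, labelled fragment analysis by capillary electrophoresis; DMSO serves as baseline.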

Assay [9] is described as follows: ATG_BRE_CIS: Attagene CIS-FACTORIAL HepG2 Assay for human Bone Morphogenetic Protein (BMP) Response Element (BRE) (AID 2282933). As to conditions: HepG2 BMP response element reporter, Attagene transcription factor profiling; actives raise or lower the signal. The gist of the method:
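HepG2 cells transiently transfected with multiplexed cis-element reporter units were dosed with chemical for 24 h. Reporter mRNA was measured by RT-PCR with fluorescent labelling, HpaI digestion and capillary electrophoresis; bidirectional fitting relative to DMSO.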

Assay [10] has as its target Retinoic acid receptor alpha (Homo sapiens) (UniProt P10276). Nature of the assay: ATG_DR5_RAR_CIS: Attagene CIS-FACTORIAL HepG2 Assay for human Retinoic Acid Receptor Alpha (RARE), DR5 submotif (AID 2282934).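 On AC50: reporter responds to endogenous RAR alpha beta and gamma in HepG2 not RARA alone.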 Particulars: HepG2 Attagene cis-factorial RARE DR5 reporter, mRNA; actives raise or lower the signal. The gist of the method: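 HepG2, transient cis-reporter transfection, 24 h exposure. mRNA readout: RT-PCR, FAM label, HpaI cut, capillary electrophoresis. DMSO baseline, gain/loss fitting.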

The target in assay [11] is Transcription factor E2F1 (Homo sapiens) (UniProt Q01094). Nature of the assay: ATG_E2F_CIS: Attagene CIS-FACTORIAL HepG2 Assay for human E2F Transcription Factor 1 (AID 2282935). Particulars: HepG2 Attagene cis-reporter, E2F reporter RNA transcripts; actives raise or lower the signal. In short, it runs like this: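 Total RNA from 24 h-treated, reporter-transfected HepG2 cells undergoes DNase I treatment, oligo(dT) reverse transcription, PCR and 6-FAM primer extension before capillary electrophoresis.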

Assay [12] is described as follows: ATG_E_Box_CIS: Attagene CIS-FACTORIAL HepG2 Assay for human Enhancer Box (E-box) (AID 2282936). As to conditions: HepG2 E-box cis-reporter transcription, actives raise or lower the signal. The gist of the method: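 DMSO served as negative control and baseline for bidirectional fitting. Human hepatoma HepG2 cells, transiently transfected with cis-reporter constructs, were dosed 24 h; reporter mRNA read by RT-PCR and capillary electrophoresis.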

A short description of assay [13]: ATG_M_61_CIS: Attagene CIS-FACTORIAL HepG2 Assay for M61 Transcription Factor (Internal Marker) (AID 2282937). As to conditions: HepG2 Attagene CIS-FACTORIAL M61 internal marker reporter; actives raise or lower the signal. The gist of the method: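 Readout is reporter mRNA by RT-PCR, fluorescent primer extension and capillary electrophoresis, with gain or loss fitted relative to DMSO. Transfected HepG2 cells carrying endogenous-TF-driven cis reporters were exposed to chemicals for 24 hours.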

Assay [14] is described as follows: ATG_EGR_CIS: Attagene CIS-FACTORIAL HepG2 Assay for human Early Growth Response 1 (EGR1) (AID 2282938). As to conditions: HepG2 Attagene CIS-FACTORIAL EGR reporter mRNA; actives raise or lower the signal. The gist of the method: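 After 24 h compound exposure, RNA from reporter-transfected HepG2 cells was reverse-transcribed, PCR-amplified, fluorescently labelled and resolved by capillary electrophoresis. EGR1 reporter transcript changes, up or down, were fitted against DMSO, reflecting endogenous transcription-factor activity.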

Assay [15] in a line: ATG_M_19_CIS: Attagene CIS-FACTORIAL HepG2 Assay for M19 Transcription Factor (Internal Marker) (AID 2282939). Particulars: HepG2 Attagene CIS-FACTORIAL M19 internal marker reporter; actives raise or lower the signal. The gist of the method:
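HepG2 cells transiently transfected with cis-regulated multiple reporter transcription units were dosed for 24 h; reporter mRNA was quantified by RT-PCR, 6-FAM primer-extension labelling, HpaI digestion and capillary electrophoresis, with bidirectional fitting against DMSO baseline.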

The nature of assay [16]: ATG_ERE_CIS: Attagene CIS-FACTORIAL HepG2 Assay for Estrogen Response Element (ERE) (AID 2282940). As to conditions: HepG2 ERE cis-reporter, Attagene RNA transcript; actives raise or lower the signal. In short, it runs like this:
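HepG2 cells transiently transfected with cis-promoter-driven multiplexed reporter transcription units report endogenous TF activity. After 24 h compound exposure, reporter mRNA is quantified by RT-PCR with capillary electrophoresis fluorescence; bidirectional fitting versus DMSO baseline.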

The nature of assay [17]: ATG_Ets_CIS: Attagene CIS-FACTORIAL HepG2 Assay for human Erythroblast Transformation Specific (ETS) (AID 2282941). Particulars: HepG2 ETS cis-reporter transcription, actives raise or lower the signal. The gist of the method:
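Human HepG2 hepatoma cells were transiently transfected with promoter-driven reporter constructs and treated for 24 hours. Reporter transcripts were quantified by RT-PCR with fluorescent primer extension; bidirectional curve fitting used DMSO as reference.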

Assay [18] addresses Hepatocyte nuclear factor 3-beta (Homo sapiens) (UniProt Q9Y261). Put plainly: ATG_FoxA2_CIS: Attagene CIS-FACTORIAL HepG2 Assay for human Forkhead box A2 (FOXA2) (AID 2282942). Particulars: HepG2 cis-reporter transcription factor activity, 24 h; actives raise or lower the signal. In short, it runs like this: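 Endogenous transcription factor activity is captured via cis-element-driven reporter transcripts in transfected HepG2. Total RNA taken at 24 h post-dosing; labelled RT-PCR products resolved by capillary electrophoresis. Gain or loss fitted versus DMSO.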

The nature of assay [19]: ATG_FoxO_CIS: Attagene CIS-FACTORIAL HepG2 Assay for human Forkhead box O (FoxO) (AID 2282943). Particulars: HepG2 Attagene cis-reporter, FoxO element, mRNA; actives raise or lower the signal. The gist of the method: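 Human hepatoma HepG2 cells carry transiently introduced reporter transcription units controlled by cis promoter elements. Chemical treatment lasted 24 h, and mRNA signal was compared with DMSO.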

Assay [20] can be described thus: ATG_GATA_CIS: Attagene CIS-FACTORIAL HepG2 Assay for human GATA Binding Protein (AID 2282944). Particulars: HepG2 GATA cis-element reporter, Attagene multiplex mRNA; actives raise or lower the signal. In short, it runs like this: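 HepG2 cells transiently transfected with multiplexed cis-element reporter units reflecting endogenous transcription factor activity; reporter mRNA measured after 24 h dosing by RT-PCR, 6-FAM labeling, HpaI digestion and capillary electrophoresis. Bidirectional fitting versus DMSO baseline.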

Aryl hydrocarbon receptor (Homo sapiens), sequence (P35869 whole entry, looked up): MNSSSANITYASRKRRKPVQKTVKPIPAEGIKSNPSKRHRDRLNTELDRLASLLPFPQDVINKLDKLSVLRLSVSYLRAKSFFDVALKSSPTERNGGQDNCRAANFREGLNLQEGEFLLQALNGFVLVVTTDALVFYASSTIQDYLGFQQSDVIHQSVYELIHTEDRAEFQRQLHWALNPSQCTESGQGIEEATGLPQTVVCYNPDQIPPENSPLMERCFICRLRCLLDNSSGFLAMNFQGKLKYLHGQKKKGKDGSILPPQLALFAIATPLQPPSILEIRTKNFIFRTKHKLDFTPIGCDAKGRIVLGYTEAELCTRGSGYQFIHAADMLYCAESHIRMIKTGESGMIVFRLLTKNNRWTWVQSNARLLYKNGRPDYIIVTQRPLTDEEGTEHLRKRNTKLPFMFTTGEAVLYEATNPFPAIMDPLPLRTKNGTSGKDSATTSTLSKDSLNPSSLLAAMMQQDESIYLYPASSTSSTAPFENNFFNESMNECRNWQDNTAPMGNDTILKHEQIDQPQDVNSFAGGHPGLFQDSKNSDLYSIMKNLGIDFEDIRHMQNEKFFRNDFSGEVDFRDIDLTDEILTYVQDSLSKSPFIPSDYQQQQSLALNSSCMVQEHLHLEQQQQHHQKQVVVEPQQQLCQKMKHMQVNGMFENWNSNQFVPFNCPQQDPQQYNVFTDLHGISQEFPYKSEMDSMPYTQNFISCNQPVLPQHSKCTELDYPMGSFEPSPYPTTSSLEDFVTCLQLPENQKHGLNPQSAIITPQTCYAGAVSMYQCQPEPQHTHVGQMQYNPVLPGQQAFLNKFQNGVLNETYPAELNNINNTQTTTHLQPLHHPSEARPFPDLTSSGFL
Hepatocyte nuclear factor 3-beta (Homo sapiens), sequence (Q9Y261 whole entry, looked up): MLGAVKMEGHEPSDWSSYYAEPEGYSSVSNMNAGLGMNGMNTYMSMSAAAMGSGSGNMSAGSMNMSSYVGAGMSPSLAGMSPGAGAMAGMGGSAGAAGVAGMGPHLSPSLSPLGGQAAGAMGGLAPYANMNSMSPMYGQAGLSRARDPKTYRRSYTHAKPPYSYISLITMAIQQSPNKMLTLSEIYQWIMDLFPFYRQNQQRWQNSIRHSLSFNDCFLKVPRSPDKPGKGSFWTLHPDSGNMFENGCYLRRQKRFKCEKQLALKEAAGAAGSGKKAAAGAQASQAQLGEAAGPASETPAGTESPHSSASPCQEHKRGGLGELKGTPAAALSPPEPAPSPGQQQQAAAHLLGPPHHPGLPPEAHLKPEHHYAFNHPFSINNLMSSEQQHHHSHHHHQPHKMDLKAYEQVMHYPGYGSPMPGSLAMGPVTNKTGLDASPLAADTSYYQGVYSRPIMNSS
CCAAT/enhancer-binding protein beta (Homo sapiens), sequence (P17676 whole entry, looked up): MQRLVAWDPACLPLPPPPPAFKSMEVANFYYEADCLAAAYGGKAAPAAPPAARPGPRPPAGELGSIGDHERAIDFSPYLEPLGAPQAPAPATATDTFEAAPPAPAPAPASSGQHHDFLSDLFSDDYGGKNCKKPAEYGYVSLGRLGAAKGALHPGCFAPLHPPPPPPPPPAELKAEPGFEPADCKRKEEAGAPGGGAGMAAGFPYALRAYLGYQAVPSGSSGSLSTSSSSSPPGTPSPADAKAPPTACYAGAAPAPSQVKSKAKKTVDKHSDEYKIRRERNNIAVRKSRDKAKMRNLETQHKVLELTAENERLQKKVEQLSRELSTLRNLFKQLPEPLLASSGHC
Transcription factor E2F1 (Homo sapiens), sequence (Q01094 whole entry, looked up): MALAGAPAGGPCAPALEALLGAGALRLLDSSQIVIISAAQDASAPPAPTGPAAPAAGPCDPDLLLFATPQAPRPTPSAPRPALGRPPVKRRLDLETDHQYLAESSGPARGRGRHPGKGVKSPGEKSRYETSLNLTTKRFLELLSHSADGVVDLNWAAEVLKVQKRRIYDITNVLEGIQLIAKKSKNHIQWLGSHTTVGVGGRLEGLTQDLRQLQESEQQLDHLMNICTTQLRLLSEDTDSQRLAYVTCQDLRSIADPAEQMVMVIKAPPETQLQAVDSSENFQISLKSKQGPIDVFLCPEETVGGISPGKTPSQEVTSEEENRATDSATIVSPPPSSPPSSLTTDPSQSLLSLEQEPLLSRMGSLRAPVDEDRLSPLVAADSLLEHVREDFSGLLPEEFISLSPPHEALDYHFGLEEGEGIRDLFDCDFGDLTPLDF
Retinoic acid receptor alpha (Homo sapiens), sequence (P10276 whole entry, looked up): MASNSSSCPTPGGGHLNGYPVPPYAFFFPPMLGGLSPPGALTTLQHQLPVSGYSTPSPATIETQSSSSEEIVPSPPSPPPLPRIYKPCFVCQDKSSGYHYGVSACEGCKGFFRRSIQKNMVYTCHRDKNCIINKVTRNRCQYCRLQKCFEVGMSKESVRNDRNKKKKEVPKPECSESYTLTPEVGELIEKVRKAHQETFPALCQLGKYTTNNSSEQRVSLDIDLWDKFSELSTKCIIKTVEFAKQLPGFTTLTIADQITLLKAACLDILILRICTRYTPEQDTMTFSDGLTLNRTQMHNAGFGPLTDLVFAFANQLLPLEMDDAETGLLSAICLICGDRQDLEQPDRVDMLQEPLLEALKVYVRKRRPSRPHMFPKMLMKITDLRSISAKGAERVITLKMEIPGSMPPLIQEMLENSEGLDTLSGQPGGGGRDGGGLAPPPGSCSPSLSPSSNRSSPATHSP

In the case of `CCCC(=O)OCC(COC(=O)CCC)OC(=O)CCC`, the compound was classed as inactive in [1], in assay [2], in assay [3], in [5], in [6] and in assay [7]. The outcome in assay [8], in [11], in [12], in assay [13], in [14] and in assay [15] was inactive. The outcome in assay [16], in assay [17], in assay [18], in assay [19] and in assay [20] was inactive. In addition, the AC50 in assay [4] was 69.3 µM (active); in [9] it was 57.5 µM (active); in assay [10] it was 37.5 µM (active).
Regarding `CCCCOC(=O)C(C)O` (stereo not given), the compound was called inactive in assay [1], in assay [2], in assay [3], in assay [4], in assay [5] and in [6]. Besides, the call in assay [7], in [8], in assay [9], in assay [10], in assay [11] and in [12] was inactive. In addition, the result in assay [13], in assay [14], in assay [15], in assay [16], in [17] and in [18] was inactive. Also, the call in [19] and in assay [20] was inactive.
Take `CCC(C)CO` (stereo not given): the compound was called inactive in assay [1], in [2], in assay [3], in [4], in assay [5] and in [6]. Further, the call in assay [7], in assay [8], in assay [9], in assay [10], in [11] and in [12] was inactive. Besides, the result in assay [13], in assay [14], in [15], in assay [16], in assay [17] and in assay [18] was inactive. Also, the result in assay [19] and in assay [20] was inactive.
Turning to `CCC/C=C/CO`, the compound was called inactive in [1], in assay [2], in [3], in [4], in [5] and in assay [6]. Also, the outcome in assay [7], in assay [8], in [9], in assay [10], in [11] and in assay [12] was inactive. In addition, the outcome in assay [13], in assay [14], in assay [15], in assay [16], in [17] and in assay [18] was inactive. Besides, the compound was called inactive in assay [19] and in assay [20].
Consider `Oc1ccc2c(c1)CCC2`, for which the call in assay [1], in [2], in [3], in [4], in assay [5] and in assay [6] was inactive. In addition, the compound was called inactive in assay [7], in [8], in [9], in [10], in [11] and in [12]. Further, the outcome in assay [13], in assay [14], in [15], in assay [17], in assay [18] and in assay [19] was inactive. Besides, the compound was called inactive in [20]. For the same compound, the AC50 in assay [16] is 55.2 µM (active).
Turning to `CC(C)Nc1ccc(NC(C)C)c2c1C(=O)c1ccccc1C2=O`, the outcome in assay [1], in [2], in assay [3], in assay [4], in assay [5] and in assay [7] was inactive. Further, the call in assay [8], in assay [9], in [10], in assay [11], in assay [12] and in assay [13] was inactive. Besides, the call in assay [14], in assay [15], in [16], in assay [17], in assay [18] and in assay [19] was inactive. The call in assay [20] was inactive. Further, the AC50 in assay [6] is 3.35 µM (active).
`OCCCCC(F)(F)C(F)(F)C(F)(F)C(F)(F)F`: the call in assay [1], in assay [2], in assay [3], in assay [4], in [5] and in [6] was inactive. The compound was classed as inactive in assay [7], in assay [8], in assay [9], in [10], in [11] and in [12]. In addition, the call in [13], in assay [14], in assay [15], in assay [16], in [17] and in [18] was inactive. Moreover, the compound was called inactive in assay [19] and in [20].
